High-throughput results: PubChem, National Center for Advancing Translational Sciences (NCATS)
Most compounds without a hit are left out; they make up all but 9.4% or so of the library.
HTT ATP protect: Huntington cell model cytoprotection by ATP luminescence; hit rate 0.14% among 230,000; Potency, µM (doses to about 56.4 µM), most hits filed as activators; AID 1471; PC12 HTT-Q103 induced, cytoprotection, ATP luminescence, 40 h; further: nearly all actives have a fitted effect of over 45% in size
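ATP quantification (ATPlite) reports survival of PC12 cells in which tebufenozide, 100 nM final, switches on Htt exon 1 with 103 glutamines linked to GFP; compounds are titrated.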
HPGD block: blocks human HPGD enzyme activity; P15428; Potency, µM, actives largely listed as inhibitors; AID 894; purified HPGD, NADH fluorescence kinetic, PGE2 substrate; hit rate 4.3% among 150,000; active means well fitted inhibition curve with a large enough effect, not every such curve was filed as active; inconclusive means small, poorly fitted or top-dose-only effect, or another doubt; inactive means no such curve, though single readings can be large or run the other way
Target sequence (P15428 whole entry, looked up): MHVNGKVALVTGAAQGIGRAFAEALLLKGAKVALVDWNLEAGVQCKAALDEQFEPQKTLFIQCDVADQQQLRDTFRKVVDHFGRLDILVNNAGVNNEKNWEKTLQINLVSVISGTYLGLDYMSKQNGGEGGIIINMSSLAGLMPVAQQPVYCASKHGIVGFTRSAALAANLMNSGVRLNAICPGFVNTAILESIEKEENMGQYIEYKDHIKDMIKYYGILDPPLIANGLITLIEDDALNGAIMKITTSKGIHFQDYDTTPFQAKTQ
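20 nM HPGD preincubated 15 min at room temperature with compound in 50 mM Tris-HCl pH 8, 0.01% Tween 20. Started with 1 mM NAD+ and 30 uM prostaglandin E2; NADH fluorescence (360/450 nm) read 5 times over 30-s intervals, last minus first.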
IMPase cell inh: membrane-permeable compound that blocks inositol monophosphatase. inhibition (IP1 accumulation), % at 46.1 µM. 120,000 tested, under 10 active. CHO-M1 cells, IP1 accumulation, HTRF TR-FRET ratio. P97697; active means well fitted curve in the direction sought with a large enough effect in the signal ratio, not every such curve was filed as active; inconclusive means small, poorly fitted or top-dose-only effect, or a change in a side signal; inactive means no such curve, though single readings can be large or run the other way; the % refers to the signal ratio;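 further: cells stimulated with carbachol in lithium chloride buffer; higher means more IMPase inhibition seen as more IP1 and lower FRET ratio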
Target sequence (P97697 whole entry, looked up): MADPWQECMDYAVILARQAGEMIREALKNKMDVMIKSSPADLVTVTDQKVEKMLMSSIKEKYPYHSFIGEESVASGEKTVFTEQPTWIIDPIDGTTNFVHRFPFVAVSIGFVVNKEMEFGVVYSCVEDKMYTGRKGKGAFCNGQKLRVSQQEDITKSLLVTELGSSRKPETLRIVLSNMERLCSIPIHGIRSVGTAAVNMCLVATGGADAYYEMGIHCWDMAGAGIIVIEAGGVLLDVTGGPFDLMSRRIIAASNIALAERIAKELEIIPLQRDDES
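Carbachol-driven Gq signalling in CHO-M1 cells (2000/well) generates IP1. Compounds that block IMPase raise IP1 and so reduce the FRET signal from Eu-anti-IP1 and d2-IP1 after a 10 min room-temperature lysis.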
ALDH1A1 block: blocks purified human ALDH1A1 activity | P00352 | Purified ALDH1A1, NADH fluorescence, propionaldehyde substrate | Potency, µM (series often up to 75.3 µM), hits mostly inhibitors | hit rate 7.3% among 220,000 | AID 1030; active means well fitted inhibition curve with a large enough effect, not every such curve was filed as active; inconclusive means small, poorly fitted or top-dose-only effect, or another doubt; inactive means no such curve, though single readings can be large or run the other way
HTT aggregate: mutant huntingtin aggregation inhibition; PC12 HttQ103-GFP aggregates, Acumen cytometry, 40 h; Potency, µM (highest dose often 46.1 µM), hits mostly inhibitors; hit rate 1.1% among 220,000; further: nearly all actives have a fitted effect of over 60% in size
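PC12/HTTQ103-GFP, ecdysone-inducible; teb 100 nM; cpd qHTS titration; GFP aggregates read on laser cytometer, Ex 488/Em 500-530 nm.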
IMPase Li inh: cell-permeable IMPase inhibitors with lithium potentiation. hit rate 0.35% among 210,000. Potency, µM (series often up to 59.4 µM), usual class: inhibitors. CHO-M1 cells, IP1 TR-FRET (IP-One), carbachol + lithium;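 further: IP1 builds up when IMPase is blocked and the TR-FRET signal falls; nearly all actives have a fitted effect of over 50% in size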
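Test compounds were applied to CHO-M1 cells previously cultured for 16–30 h at 2000 per well. A small lithium amount accompanied them; after 30 min at 37C, IP1 was quantified by TR-FRET.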
Large screens that a line does not name were inactive. Unless noted, the call rests on the fitted dose curve; in most records, active means well fitted curve in the direction sought with a large enough effect; inconclusive means small, poorly fitted or top-dose-only effect, or another doubt; inactive means no such curve, though single readings can be large; an effect the other way counts as inactive or inconclusive.

CC(C)Cn1c(N)c(C(=O)COC(=O)c2ccc(O)cc2)c(=O)n(C)c1=O	ALDH1A1 block 7.9µM (no result: HTT ATP protect, HPGD block, IMPase cell inh)
Cn1c(=O)c2[nH]c(CCCCC(=O)O)nc2n(C)c1=O	ALDH1A1 block inconclusive (no result: IMPase cell inh, HTT aggregate)
O=C(NNC(=O)c1cccs1)Nc1cccc(Cl)c1	none
COC(=O)c1c(NC(=O)CCC(=O)O)sc(Cc2ccccc2)c1C	none (no result: HPGD block, IMPase cell inh, ALDH1A1 block, IMPase Li inh)
O=C(O)c1ccccc1NS(=O)(=O)c1ccc(Cl)c(Cl)c1	none (no result: HTT ATP protect, IMPase cell inh, HTT aggregate, IMPase Li inh)
CC(=O)c1c(C)[nH]c(C(=O)OCCCCN2C(=O)c3ccccc3C2=O)c1C	ALDH1A1 block inconclusive, HTT aggregate 2.8µM
O=Cc1cccc(Br)c1	ALDH1A1 block inconclusive (no result: IMPase cell inh, HTT aggregate)
CN(C)c1ccc(C(=S)N2CCN(Cc3ccccc3)CC2)cc1	ALDH1A1 block 32µM (no result: HPGD block, IMPase cell inh)
CCN(CC)S(=O)(=O)c1ccc(N2CCOCC2)c(NC(=O)COc2ccccc2C#N)c1	ALDH1A1 block 13µM (no result: HPGD block, IMPase cell inh)
CCCc1c(C(=O)Nc2cc(C)on2)cnn1-c1ccccc1	ALDH1A1 block 18µM (no result: HPGD block, IMPase cell inh, IMPase Li inh)
CC(=O)N(Cc1cc2c(C)cc(C)cc2[nH]c1=O)C1CCCCC1	IMPase cell inh inconclusive, ALDH1A1 block inconclusive
O=C(O)CC1S/C(=N/N=C/c2ccc(-c3ccccc3[N+](=O)[O-])o2)NC1=O (stereo not drawn)	HPGD block 15.8µM, ALDH1A1 block 8.91µM
Cc1cccc(N2CCN(C(=O)c3ccc(CS(=O)(=O)c4ccccc4C)o3)CC2C)c1 (stereo not drawn)	HTT aggregate 22µM
Cc1ccc(N2C(=O)CC(SCC(=O)Nc3ccc(S(N)(=O)=O)cc3)C2=O)cc1 (stereo not drawn)	ALDH1A1 block 14.1µM (no result: HPGD block, IMPase cell inh)
Cc1ccc(NCCC(=O)c2cccs2)cc1C	ALDH1A1 block 1.6µM (no result: HPGD block, IMPase cell inh)
CCCCOCCCNc1ncnc2c1[nH]c1ccccc12	ALDH1A1 block inconclusive, HTT aggregate inconclusive
CC(=O)N1CCc2cc(NS(=O)(=O)c3cccs3)ccc21	HPGD block 25µM
CCN1c2ccccc2NC2C1C(C(C)=O)C(=O)N2c1ccc(Cl)cc1 (stereo not drawn)	ALDH1A1 block 14µM, HTT aggregate inconclusive
COc1ccc(Cn2nnnc2C(c2ccccc2)N2CCN(C3CCCC3)CC2)cc1 (stereo not drawn)	ALDH1A1 block 8.9µM, HTT aggregate inconclusive
Cn1cc(C(=O)NCc2cccnc2)c(=O)c2cc(S(=O)(=O)N3CCCCCC3)ccc21	none (no result: HPGD block, IMPase cell inh)
Cc1ccc(/C=N/NC(=O)CCSc2ccccc2)cc1	none (no result: IMPase cell inh)
CN(C)c1ccc(/C=C2/C(=O)N(c3ccc([N+](=O)[O-])cc3)N=C2N2CCOCC2)cc1	ALDH1A1 block 1.3µM
CC(C)Cn1c(N)c(C(=O)COC(=O)c2cc(-c3ccccc3)nc3ccccc23)c(=O)n(C)c1=O	HPGD block inconclusive, ALDH1A1 block inconclusive (no result: IMPase cell inh)
CCC(C)c1ccccc1NC(=O)COC(=O)c1ccc(N2CCCC2)c([N+](=O)[O-])c1 (stereo not drawn)	ALDH1A1 block 13µM
CCC(C(=O)OC)n1cnc2c(nnn2-c2ccc(OC)cc2)c1=O (stereo not drawn)	none
COc1cc([N+](=O)[O-])c(OC)cc1SCc1n[nH]c(=S)n1-c1ccc(F)cc1	ALDH1A1 block 2.24µM (no result: HPGD block, IMPase cell inh, IMPase Li inh)
O=C(COc1ncnc2c(Cl)cc(Cl)cc12)Nc1cc([N+](=O)[O-])ccc1Cl	none (no result: IMPase cell inh)
O=C(CSc1nnnn1C1CCCCC1)Nc1ccc2c(c1)OCO2	ALDH1A1 block 7.9µM
O=C(NC(=S)Nc1ccc(-c2ccc(CO)o2)cc1)c1cccs1	ALDH1A1 block 20µM (no result: HPGD block, IMPase cell inh)
Cn1cc(C(=O)NCc2cccs2)c(=O)c2cc(S(=O)(=O)N3CCCC3)ccc21	ALDH1A1 block 4.5µM (no result: HTT ATP protect, IMPase cell inh)
CCCCC[C@H](O)/C=C/C=C\C/C=C\CCCCC(=O)O	none (no result: HTT ATP protect, IMPase cell inh, HTT aggregate)
COc1cccc(NC(=O)N2CCN(c3nnnn3-c3ccccc3)CC2)c1	ALDH1A1 block 6.3µM (no result: HPGD block, IMPase cell inh)
O=S(=O)(Nc1cc(Sc2cccc3cccnc23)c(O)c2ccccc12)c1ccc(F)cc1	HPGD block 1.26µM, ALDH1A1 block 28.2µM, HTT aggregate 22.4µM (no result: HTT ATP protect, IMPase cell inh)
C=CCC(O)(C#Cc1ccccc1)c1ccccc1 (stereo not drawn)	none (no result: IMPase cell inh, HTT aggregate)
